# Assay results as given in PubChem BioAssay AID488890 (Southern Research Specialized Biocontainment Screening …, 2010).
# The whole screen tested about 320,000 compounds, of which about 1,300 (0.41%) were called active. Not shown: some 3% with an inconclusive outcome. No rule for the calls is given here. Only a sample is shown. Results with a measured potency or affinity are listed apart.
# Assay: growth inhibition of non-replicating M. tuberculosis (AID 488890);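 also: plate controls were DMSO cells for no effect and high antibiotic wells for full effect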
# Details: Mycobacterium tuberculosis non-replicating, at 25 µM, stronger effect = higher value
row,Structure (SMILES),inhibition
1,O=c1c2cc(F)ccc2sn1-c1ccccc1,20.9%
2,Cc1ccc(C)c(-n2sc3ccc(F)cc3c2=O)c1,-21.9%
3,Cc1ccc(S(=O)(=O)N2CCC(=O)N(C(CO)C(C)C)CC2)cc1 (centres undefined),-0.84%
4,Cc1ccc(C(=O)c2ccc(C(F)(F)F)cc2)cc1,23.7%
5,CC(O)C(=O)N/N=C/c1ccccc1C(=O)O (centres undefined),-1.19%
6,COc1ccc2[nH]c3c(Cl)ncnc3c2c1,66.1%
7,COc1ccc2c(c1)[nH]c1c(C)nccc12,0.33%
8,COc1ccc(NC(=O)C2CCCN(C(=O)c3ccc(Cl)cc3)C2)cc1Cl (centres undefined),5.35%
9,CCOc1ccc(CNC(=O)Cn2ccc3cc(S(=O)(=O)N4CCCC4)ccc32)cc1,9.09%
10,CC(NC(=O)Cc1ccsc1)c1ccc(F)cc1 (centres undefined),3.93%
11,COc1ccc(Br)c(C(=O)N2CCN(S(=O)(=O)/C=C/c3ccccc3)CC2)c1,17.6%
12,CCc1ccc(N2CC(C(=O)Nc3ccc(S(=O)(=O)NCC4CCCO4)cc3)CC2=O)cc1 (centres undefined),-5.44%
13,CC1(C)CC(=O)C(=Cc2cn(-c3ccccc3)nc2-c2ccccc2)C(=O)C1,44.3%
14,Cc1nc2ccccc2c(=O)n1/N=C/c1cn(-c2ccccc2)nc1-c1cccs1,3.43%
15,O=Cc1cn(-c2ccccc2)nc1-c1ccccc1,-1.35%
16,O=C(N/N=C/c1cn(-c2ccccc2)nc1-c1cccs1)c1ccccc1F,3.19%
17,S=c1[nH]nc(-c2cccs2)n1/N=C/c1cn(-c2ccccc2)nc1-c1cccs1,-1.62%
18,NC(=O)N/N=C/c1cn(-c2ccccc2)nc1-c1cccs1,8.14%
19,Cc1ccc(/C=C2\SC(=S)N(CCC(=O)Nc3cccnc3)C2=O)cc1,2.99%
20,Cc1ccc(CN2CC(C(=O)N3CCN(c4ccccc4O)CC3)CC2=O)cc1 (centres undefined),5.09%
21,COc1ccc2cc3cc(C(=O)N4CCN(c5ccccn5)CC4)oc3nc2c1,15.3%
22,CCOc1cc(/C=C/C(=O)N(CC)CC(=O)NCc2cccs2)cc(Cl)c1OC,11.9%
23,COc1ccccc1Cn1nnc2c(=O)[nH]c(C3CCN(C(=O)c4ccccc4Cl)CC3)nc21,33.2%
24,CC(=O)Nc1ccc(-c2csc(NC(=O)CCNC(=O)c3ccco3)n2)cc1,1.09%
25,O=C(COC(=O)CCS(=O)(=O)c1ccc(Cl)cc1)NCCc1ccc(Cl)cc1Cl,21.4%
26,COC(=O)c1cc(Br)c(=O)n(Cc2ccc(C(=O)O)cc2)c1,-0.84%
27,COC(=O)c1ccc(Cn2cc(C(F)(F)F)ccc2=O)cc1,69.9%
28,C[C@H](CO)N1C[C@H](C)[C@@H](CN(C)C(=O)NC2CCCCC2)Oc2c(NC(=O)Cc3ccccc3)cccc2C1=O,17.9%
29,CN(CC(=O)Nc1ccc(F)c(F)c1)S(=O)(=O)c1cccs1,2.99%
